We go through 30 sequences from paper PMC9838217, “Structure of SALL4 zinc finger domain reveals link between AT-rich DNA binding and Okihiro syndrome”.

Residue numbers refer to the chain shown, from its start.

Test in all cases: HT-SELEX; high values mean tight binding
What all share (conditions): protein: recombinant; vector His6-GST; dsDNA, one strand shown

The target in test [1] is T1, SALL4 ZFC4 WT (HT-SELEX) (Mus musculus, UniProt Q8BX22 870-940).
T1 sequence: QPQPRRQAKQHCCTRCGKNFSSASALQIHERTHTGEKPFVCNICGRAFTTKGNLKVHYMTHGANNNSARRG
The method, boiled down: (§1)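 A 100 µl reaction of 10 mM Tris–HCl pH 7.5, 50 mM NaCl, poly(dI-dC) and DTT held purified recombinant mouse SALL4 zinc finger cluster 4 (residues 870–940, 1 µg) and library DNA (1.5 µg first cycle, 200 ng later) for 10 min at room temperature. Complexes captured on Ni2+ beads were washed, PCR-amplified and reselected for up to 6 cycles, in triplicate, then MiSeq-sequenced and scanned for 6-mers. Binding signal is the read fraction of each canonical k-mer expressed as fold change over the initial random library.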

The target in test [2] is T2, SALL4 ZFC4 R900W (HT-SELEX) (Mus musculus, UniProt Q8BX22 870-940, R900W).
T2 sequence: T1 sequence with R31W
The method, boiled down: as §1

Test [3] has as its target T3, SALL4 ZFC4 G921D (HT-SELEX) (Mus musculus, UniProt Q8BX22 870-940, G921D).
T3 sequence: T1 sequence with G52D
An outline of the steps:
as §1

Turning to GTATAC, the binding signal in test [1] came to 1.25 ± 0.0389 fold-change vs cycle 0; in test [2], 1.39 ± 0.0328 fold-change vs cycle 0; in test [3] it was 1.34 ± 0.0932 fold-change vs cycle 0.
With ACTGAC, the binding signal was determined as 0.782 ± 0.026 fold-change vs cycle 0 in test [1], 0.909 ± 0.0341 fold-change vs cycle 0 in test [2] and 0.934 ± 0.016 fold-change vs cycle 0 in test [3].
The corresponding values for GAAGGC are 0.304 ± 0.0244 fold-change vs cycle 0, 0.39 ± 0.0131 fold-change vs cycle 0 and 0.522 ± 0.0691 fold-change vs cycle 0.
Consider GTCTCA, for which the binding signal was found to be 0.736 ± 0.016 fold-change vs cycle 0 in test [1], 0.879 ± 0.00912 fold-change vs cycle 0 in test [2] and 0.938 ± 0.0386 fold-change vs cycle 0 in test [3].
Consider CTTATC, for which the binding signal in test [1] was determined as 1.5 ± 0.0472 fold-change vs cycle 0; in test [2], 1.62 ± 0.0833 fold-change vs cycle 0; in test [3], 1.44 ± 0.0973 fold-change vs cycle 0.
For CTTGAC, the binding signal in test [1] came out at 0.777 ± 0.0347 fold-change vs cycle 0; in test [2] it was 0.934 ± 0.0128 fold-change vs cycle 0; in test [3], 0.981 ± 0.0363 fold-change vs cycle 0.
As for ATAGGG, the values for the binding signal in test [1], in test [2] and in test [3] were 0.829 ± 0.0359 fold-change vs cycle 0, 0.924 ± 0.0323 fold-change vs cycle 0 and 0.954 ± 0.0273 fold-change vs cycle 0, respectively.
With GAGTGA, the binding signal in test [1] stood at 0.906 ± 0.0342 fold-change vs cycle 0; in test [2], 1.02 ± 0.0645 fold-change vs cycle 0; in test [3], 1.05 ± 0.0602 fold-change vs cycle 0.
On to AAACTC, for which the binding signal in test [1] is 1.19 ± 0.0627 fold-change vs cycle 0; in test [2], 1.3 ± 0.0461 fold-change vs cycle 0; in test [3], 1.28 ± 0.0858 fold-change vs cycle 0.
For CTAGGA, the values for the binding signal in test [1], in test [2] and in test [3] were 0.873 ± 0.029 fold-change vs cycle 0, 0.993 ± 0.0392 fold-change vs cycle 0 and 0.975 ± 0.0202 fold-change vs cycle 0, respectively.
For the sequence ATTAAG, the binding signal in test [1] came to 2.1 ± 0.107 fold-change vs cycle 0; in test [2] it was 2.09 ± 0.139 fold-change vs cycle 0; in test [3], 1.82 ± 0.22 fold-change vs cycle 0.
The corresponding values for CAACGA are 0.626 ± 0.036 fold-change vs cycle 0, 0.7439 ± 0.00396 fold-change vs cycle 0 and 0.81 ± 0.0225 fold-change vs cycle 0.
As for TCTTCA, the binding signal in test [1] was 1.42 ± 0.033 fold-change vs cycle 0; in test [2] it was 1.6 ± 0.094 fold-change vs cycle 0; in test [3] it was 1.48 ± 0.131 fold-change vs cycle 0.
Turning to AATGAG, the binding signal came out at 1.36 ± 0.0386 fold-change vs cycle 0 in test [1], 1.5 ± 0.047 fold-change vs cycle 0 in test [2] and 1.41 ± 0.0472 fold-change vs cycle 0 in test [3].
Taken in the same sequence, the figures for CATATA were 2.3 ± 0.215 fold-change vs cycle 0, 1.91 ± 0.115 fold-change vs cycle 0 and 1.71 ± 0.163 fold-change vs cycle 0.
In the case of CTATTA, the results for the binding signal in test [1], in test [2] and in test [3] were 2.26 ± 0.136 fold-change vs cycle 0, 2.05 ± 0.132 fold-change vs cycle 0 and 1.81 ± 0.165 fold-change vs cycle 0, respectively.
Regarding TCATAA, the binding signal in test [1] is 3.28 ± 0.256 fold-change vs cycle 0; in test [2], 2.06 ± 0.0751 fold-change vs cycle 0; in test [3], 1.84 ± 0.154 fold-change vs cycle 0.
Consider AACACC, for which the binding signal in test [1] was found to be 0.749 ± 0.0181 fold-change vs cycle 0; in test [2], 0.848 ± 0.0177 fold-change vs cycle 0; in test [3], 0.89 ± 0.0213 fold-change vs cycle 0.
The corresponding values for AATAAT are 4.57 ± 0.438 fold-change vs cycle 0, 2.66 ± 0.189 fold-change vs cycle 0 and 2.27 ± 0.265 fold-change vs cycle 0.
With GAGCTC, the binding signal stood at 0.338 ± 0.0166 fold-change vs cycle 0 in test [1], 0.439 ± 0.0575 fold-change vs cycle 0 in test [2] and 0.585 ± 0.0582 fold-change vs cycle 0 in test [3].
With ATAGAG, the values for the binding signal in test [1], in test [2] and in test [3] were 1.4 ± 0.0362 fold-change vs cycle 0, 1.43 ± 0.0403 fold-change vs cycle 0 and 1.38 ± 0.0574 fold-change vs cycle 0, respectively.
For the sequence CTCGGA, the binding signal worked out at 0.396 ± 0.0242 fold-change vs cycle 0 in test [1], 0.468 ± 0.0145 fold-change vs cycle 0 in test [2] and 0.589 ± 0.0706 fold-change vs cycle 0 in test [3].
Turning to GATATA, the binding signal is 2.54 ± 0.207 fold-change vs cycle 0 in test [1], 1.98 ± 0.124 fold-change vs cycle 0 in test [2] and 1.77 ± 0.173 fold-change vs cycle 0 in test [3].
AAAACG: the binding signal in test [1] was 0.821 ± 0.0591 fold-change vs cycle 0; in test [2], 0.931 ± 0.0404 fold-change vs cycle 0; in test [3], 0.972 ± 0.016 fold-change vs cycle 0.
Regarding AAACTG, the binding signal in test [1] came to 1.1 ± 0.0398 fold-change vs cycle 0; in test [2], 1.2 ± 0.0458 fold-change vs cycle 0; in test [3] it was 1.17 ± 0.0583 fold-change vs cycle 0.
For AACCAT, the binding signal in test [1] was found to be 1.38 ± 0.0512 fold-change vs cycle 0; in test [2], 1.42 ± 0.0463 fold-change vs cycle 0; in test [3], 1.41 ± 0.0967 fold-change vs cycle 0.
For ACAAGG, the binding signal was 0.796 ± 0.0489 fold-change vs cycle 0 in test [1], 0.976 ± 0.041 fold-change vs cycle 0 in test [2] and 0.945 ± 0.0282 fold-change vs cycle 0 in test [3].
Consider ATTAGG, for which the binding signal in test [1] stood at 1.38 ± 0.0909 fold-change vs cycle 0; in test [2], 1.48 ± 0.0913 fold-change vs cycle 0; in test [3], 1.4 ± 0.0983 fold-change vs cycle 0.
For CACGGA, the binding signal in test [1] worked out at 0.395 ± 0.0417 fold-change vs cycle 0; in test [2] it was 0.459 ± 0.0312 fold-change vs cycle 0; in test [3], 0.571 ± 0.0613 fold-change vs cycle 0.
Regarding ACGAGT, the results for the binding signal in test [1], in test [2] and in test [3] were 0.767 ± 0.0224 fold-change vs cycle 0, 0.897 ± 0.033 fold-change vs cycle 0 and 0.922 ± 0.0421 fold-change vs cycle 0, respectively.
